Among all 5,500 compounds or so, about 2,000 (36%) were called active. Not shown: some 18% with an inconclusive outcome. Cut-off read from the data, not from the text of the source: active = normalized growth mostly below about 0.91 (no sharp cut-off); inconclusive = no clear call, values can overlap the other calls; inactive = mostly above about 0.92. Some of the results follow.
Assay: chemical genetic growth profiling, strain panel (AID 1159580);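 note: tested at 20 µM; growth read once vehicle control cultures reached saturation at 30 °C; 1 = growth at the plate median or of vehicle wells; lower values mean less growth of the strain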
Conditions: growth OD
[1] = S. cerevisiae deletion strains, locus YAL013W, strain DEP1, stronger effect = lower value
[2] = S. cerevisiae deletion strains, locus YBR229C, strain ROT2, stronger effect = lower value
[3] = S. cerevisiae deletion strains, locus YCL061C, strain MRC1, stronger effect = lower value
[4] = S. cerevisiae deletion strains, locus YDL101C, strain DUN1, stronger effect = lower value
[5] = S. cerevisiae deletion strains, locus YDR150W, strain NUM1, stronger effect = lower value
[6] = S. cerevisiae deletion strains, locus YEL061C, strain CIN8, stronger effect = lower value
[7] = S. cerevisiae deletion strains, locus YGR078C, strain PAC10, stronger effect = lower value
[8] = S. cerevisiae deletion strains, locus YHR030C, strain SLT2, stronger effect = lower value
[9] = S. cerevisiae deletion strains, locus YHR087W, strain rtc3, stronger effect = lower value
[10] = S. cerevisiae deletion strains, locus YJR043C, strain POL32, stronger effect = lower value
[11] = S. cerevisiae deletion strains, locus YJR075W, strain HOC1, stronger effect = lower value
[12] = S. cerevisiae deletion strains, locus YLR039C, strain RIC1, stronger effect = lower value
[13] = S. cerevisiae deletion strains, locus YLR058C, strain SHM2 (second series), stronger effect = lower value
[14] = S. cerevisiae deletion strains, locus YLR085C, strain ARP6, stronger effect = lower value
[15] = S. cerevisiae deletion strains, locus YLR262C, strain YPT6, stronger effect = lower value
[16] = S. cerevisiae deletion strains, locus YML094W, strain GIM5, stronger effect = lower value
[17] = S. cerevisiae deletion strains, locus YMR219W, strain ESC1, stronger effect = lower value
[18] = S. cerevisiae deletion strains, locus YMR263W, strain SAP30, stronger effect = lower value
[19] = S. cerevisiae deletion strains, locus YNL153C, strain GIM3, stronger effect = lower value
[20] = S. cerevisiae deletion strains, locus YNL298W, strain CLA4 (second series), stronger effect = lower value
[21] = S. cerevisiae deletion strains, locus YNL322C, strain KRE1, stronger effect = lower value
[22] = S. cerevisiae deletion strains, locus YNR030W, strain Alg12, stronger effect = lower value
[23] = S. cerevisiae deletion strains, locus YOL006C, strain TOP1, stronger effect = lower value
[24] = S. cerevisiae deletion strains, locus YPL055C, strain LGE1, stronger effect = lower value
[25] = S. cerevisiae deletion strains, locus YPL241C, strain CIN2, stronger effect = lower value
[26] = S. cerevisiae deletion strains, locus YPR135W, strain CTF4, stronger effect = lower value
[27] = S. cerevisiae strains, strain wild type, stronger effect = lower value
[28] = S. cerevisiae deletion strains, locus YDL134C, strain PPH21, stronger effect = lower value

Measured: normalized growth

CSc1cccc(NC(=S)N=CN(C)C)c1
inactive: [1] 0.977 | [2] 1.01 | [3] 0.954 | [4] 0.944 | [5] 0.974 | [6] 0.997 | [7] 0.977 | [8] 0.882 | S. cerevisiae deletion strains, locus YJL187C, strain SWE1, stronger effect = lower value 0.988 | [10] 0.961 | [11] 1.05 | [13] 1.03 | [15] 0.932 | [16] 0.96 | [17] 1 | [18] 0.983 | S. cerevisiae deletion strains, locus YNL128W, strain TEP1, stronger effect = lower value 0.962 | [19] 0.963 | [21] 1 | [22] 0.958 | [24] 1.02 | [25] 0.898 | [26] 0.787 | [27] 0.933
active: [9] 1.12 [resistant] | [12] 0.73 | [14] 0.618 | [20] 0.798 | [23] 0.393

Cc1cc(Oc2ccc(C(F)(F)F)cc2NS(C)(=O)=O)cc(C)c1Cl
active: [8] 0.802 | S. cerevisiae deletion strains, locus YLR113W, strain HOG1, stronger effect = lower value 0.75 | S. cerevisiae deletion strains, locus YPL256C, strain CLN2, stronger effect = lower value 0.827
inactive: S. cerevisiae deletion strains, locus YAR019C, strain CDC15, stronger effect = lower value 0.992 | S. cerevisiae deletion strains, locus YBL105C, strain PKC1, stronger effect = lower value 0.988 | S. cerevisiae deletion strains, locus YBR135W, strain CKS1, stronger effect = lower value 0.995 | S. cerevisiae deletion strains, locus YBR136W, strain MEC1, stronger effect = lower value 0.991 | S. cerevisiae deletion strains, locus YBR160W, strain CDC28, stronger effect = lower value 0.988 | S. cerevisiae deletion strains, locus YDL017W, strain CDC7, stronger effect = lower value 0.982 | S. cerevisiae deletion strains, locus YDL028C, strain MPS1, stronger effect = lower value 0.998 | [4] 0.979 | S. cerevisiae deletion strains, locus YDL108W, strain KIN28, stronger effect = lower value 0.995 | S. cerevisiae deletion strains, locus YDL132W, strain cdc53, stronger effect = lower value 0.989 | S. cerevisiae deletion strains, locus YDL214C, strain PRR2, stronger effect = lower value 0.961 | S. cerevisiae deletion strains, locus YDR052C, strain DBF4, stronger effect = lower value 0.996 | S. cerevisiae deletion strains, locus YDR054C, strain cdc34, stronger effect = lower value 0.995 | S. cerevisiae deletion strains, locus YDR226W, strain ADK1, stronger effect = lower value 0.979 | S. cerevisiae deletion strains, locus YDR477W, strain SNF1, stronger effect = lower value 0.978 | S. cerevisiae deletion strains, locus YER123W, strain YCK3, stronger effect = lower value 0.95 | S. cerevisiae deletion strains, locus YER133W, strain GLC7, stronger effect = lower value 0.974 | S. cerevisiae deletion strains, locus YFL009W, strain cdc4, stronger effect = lower value 0.995 | S. cerevisiae deletion strains, locus YFL029C, strain CAK1, stronger effect = lower value 0.981 | S. cerevisiae deletion strains, locus YFR003C, strain YPI1, stronger effect = lower value 0.986 | S. cerevisiae deletion strains, locus YFR019W, strain FAB1, stronger effect = lower value 0.984 | S. cerevisiae deletion strains, locus YFR028C, strain CDC14, stronger effect = lower value 0.995 | S. cerevisiae deletion strains, locus YGR040W, strain KSS1, stronger effect = lower value 0.985 | S. cerevisiae deletion strains, locus YGR052W, strain FMP48, stronger effect = lower value 0.986 | S. cerevisiae deletion strains, locus YGR092W, strain DBF2, stronger effect = lower value 0.889 | S. cerevisiae deletion strains, locus YHR079C, strain IRE1, stronger effect = lower value 0.873 | S. cerevisiae deletion strains, locus YHR082C, strain KSP1, stronger effect = lower value 1.03 | S. cerevisiae deletion strains, locus YHR205W, strain SCH9, stronger effect = lower value 0.902 | S. cerevisiae deletion strains, locus YIL147C, strain SLN1, stronger effect = lower value 0.993 | S. cerevisiae deletion strains, locus YJL095W, strain BCK1, stronger effect = lower value 0.891 | S. cerevisiae deletion strains, locus YJL128C, strain PBS2, stronger effect = lower value 0.947 | S. cerevisiae deletion strains, locus YJL157C, strain FAR1, stronger effect = lower value 0.963 | S. cerevisiae deletion strains, locus YJR016C, strain ILV3, stronger effect = lower value 0.986 | S. cerevisiae deletion strains, locus YJR066W, strain TOR1 (second series), stronger effect = lower value 0.928 | S. cerevisiae deletion strains, locus YJR066W, strain TOR1, stronger effect = lower value 1.01 | S. cerevisiae deletion strains, locus YKL048C, strain ELM1, stronger effect = lower value 0.985 | S. cerevisiae deletion strains, locus YKL067W, strain YNK1, stronger effect = lower value 0.957 | S. cerevisiae deletion strains, locus YKL101W, strain HSL1, stronger effect = lower value 0.961 | S. cerevisiae deletion strains, locus YKL193C, strain SDS22, stronger effect = lower value 0.989 | S. cerevisiae deletion strains, locus YKL203C, strain TOR2, stronger effect = lower value 1.02 | S. cerevisiae deletion strains, locus YLR133W, strain CKI1, stronger effect = lower value 0.96 | S. cerevisiae deletion strains, locus YLR403W, strain SFP1, stronger effect = lower value 0.939 | S. cerevisiae deletion strains, locus YML070W, strain DAK1, stronger effect = lower value 0.931 | S. cerevisiae deletion strains, locus YMR001C, strain CDC5, stronger effect = lower value 0.989 | S. cerevisiae deletion strains, locus YMR205C, strain PFK2 (second series), stronger effect = lower value 0.972 | S. cerevisiae deletion strains, locus YMR277W, strain FCP1, stronger effect = lower value 0.991 | S. cerevisiae deletion strains, locus YNL006W, strain LST8, stronger effect = lower value 0.983 | S. cerevisiae deletion strains, locus YNL020C, strain ARK1, stronger effect = lower value 0.914 | S. cerevisiae deletion strains, locus YNL161W, strain CBK1, stronger effect = lower value 0.985 | S. cerevisiae deletion strains, locus YNL183C, strain NPR1, stronger effect = lower value 0.981 | S. cerevisiae deletion strains, locus YNL207W, strain RIO2, stronger effect = lower value 0.987 | S. cerevisiae deletion strains, locus YNL222W, strain SSU72, stronger effect = lower value 0.996 | S. cerevisiae deletion strains, locus YNL307C, strain MCK1 (second series), stronger effect = lower value 0.939 | S. cerevisiae deletion strains, locus YOL078W, strain AVO1, stronger effect = lower value 0.995 | S. cerevisiae deletion strains, locus YOL136C, strain PFK27, stronger effect = lower value 0.939 | S. cerevisiae deletion strains, locus YOR061W, strain CKA2, stronger effect = lower value 0.923 | S. cerevisiae deletion strains, locus YOR119C, strain RIO1, stronger effect = lower value 1.04 | S. cerevisiae deletion strains, locus YOR231W, strain MKK1, stronger effect = lower value 0.902 | S. cerevisiae deletion strains, locus YOR329C, strain SCD5, stronger effect = lower value 0.984 | S. cerevisiae deletion strains, locus YPL031C, strain PHO85, stronger effect = lower value 0.971 | S. cerevisiae deletion strains, locus YPL153C, strain RAD53, stronger effect = lower value 0.981 | S. cerevisiae deletion strains, locus YPL204W, strain HRR25, stronger effect = lower value 0.947 | S. cerevisiae deletion strains, locus YPL209C, strain IPL1, stronger effect = lower value 0.987 | S. cerevisiae deletion strains, locus YPR025C, strain CCL1, stronger effect = lower value 0.993 | S. cerevisiae deletion strains, locus YPR106W, strain ISR1, stronger effect = lower value 0.985 | S. cerevisiae deletion strains, locus YPR111W, strain DBF20, stronger effect = lower value 0.973 | S. cerevisiae deletion strains, strain NNK1, stronger effect = lower value 0.984 | S. cerevisiae deletion strains, strain TSCII, stronger effect = lower value 0.993

COc1ccccc1Oc1ccc(C(F)(F)F)cc1NC(=O)NC(=O)c1ccccc1F
inactive: [1] 0.997 | [2] 1 | [3] 0.972 | [4] 0.968 | [28] 0.984 | [5] 1.02 | [6] 0.979 | [7] 0.979 | [8] 1 | [9] 1.06 | [10] 0.984 | [11] 1.02 | [12] 0.964 | [13] 1 | [14] 1.02 | [15] 1.02 | [16] 1.02 | [17] 0.994 | [18] 1.01 | [19] 1 | [20] 0.958 | [21] 0.995 | [22] 1.03 | [23] 0.966 | [24] 1.04 | [25] 0.992 | [26] 0.957 | [27] 0.974

COc1ccc(CCNc2ccc(C(F)(F)F)cc2N)cc1OC
inactive: [1] 1 | [2] 0.998 | [3] 1 | [4] 0.974 | [28] 1.02 | [5] 0.911 | [6] 1.02 | [7] 0.985 | [8] 0.903 | [9] 1.04 | [10] 0.996 | [11] 1.02 | [12] 0.988 | [13] 1.01 | [14] 0.961 | [15] 0.946 | [16] 0.972 | [17] 0.994 | [18] 0.918 | [19] 0.988 | [20] 0.966 | [21] 1.01 | [22] 0.974 | [23] 1.01 | [24] 0.893 | [25] 0.93 | [26] 0.842 | [27] 1.01
